Measured values: PubChem BioAssay AID1376 (SRMLSC, 2008)
The whole screen tested about 220,000 compounds, of which about 530 (0.24%) were called active. For the sample, actives were picked, then their nearest neighbours and some compounds at random. Measured potencies and affinities stand elsewhere. Values without a mark were called inactive. Rule as the data show it: active = inhibition above about 13%; inconclusive = no clear call, values can overlap the other calls; inactive = below that.

Biological target: Bifunctional protein GlmU (Mycobacterium tuberculosis (strain ATCC 25618 / H37Rv)) (UniProt P9WMN3)
Assay: inhibition of mycobacterial GlmU enzyme – biochemical, glucosamine-1-phosphate acetyltransferase (AID 1376);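 also: 0% = complete reaction with vehicle and 100% = reaction without substrate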
Conditions: M. tuberculosis GlmU acetyltransferase enzyme assay; active compounds read high;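 tested at 30 µM in the primary screen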

Sequence of Bifunctional protein GlmU (Mycobacterium tuberculosis (strain ATCC 25618 / H37Rv)) (P9WMN3 whole entry, looked up): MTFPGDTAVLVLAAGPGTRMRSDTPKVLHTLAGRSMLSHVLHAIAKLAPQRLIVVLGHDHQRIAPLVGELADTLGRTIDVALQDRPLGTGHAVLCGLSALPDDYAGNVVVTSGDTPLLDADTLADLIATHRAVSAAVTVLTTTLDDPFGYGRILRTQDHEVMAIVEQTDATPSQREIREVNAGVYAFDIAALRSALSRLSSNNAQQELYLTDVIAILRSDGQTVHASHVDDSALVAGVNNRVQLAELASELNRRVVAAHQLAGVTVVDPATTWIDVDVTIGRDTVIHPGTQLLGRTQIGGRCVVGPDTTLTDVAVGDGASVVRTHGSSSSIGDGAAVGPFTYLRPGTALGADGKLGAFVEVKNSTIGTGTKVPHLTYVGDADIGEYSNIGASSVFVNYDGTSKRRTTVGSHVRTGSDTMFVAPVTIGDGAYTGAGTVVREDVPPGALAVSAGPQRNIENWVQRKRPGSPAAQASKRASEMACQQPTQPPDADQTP

Row | Compound | inhibition
1 | CCCOC(=O)C1C2C=CC(C3CC23)C1C(=O)OCC(=O)c1ccccc1 (stereo not given) | 2.44%
2 | CCCN1C(=O)c2cc(C(=O)Nc3ccccc3C)ccc2C1Nc1ccccc1C (stereo not given) | 12.9% (active)
3 | CN1CCN(C(c2cccnc2)c2ccc3cccnc3c2O)CC1 (stereo not given) | -1.35%
4 | COC(=O)c1ccc(S(=O)(=O)N2CCC(O)CC2)n1C | -2.92%
5 | O=C1CSC(=S)N1/N=C/c1ccc(Cl)c([N+](=O)[O-])c1 | 4.42%
6 | CC(=O)c1ccc(C)cc1OC(=O)c1cccc(F)c1 | 3.37%
7 | CC(C)(C)S(=O)(=O)c1ccsc1C(=O)O | 0.11%
8 | CC1CN(c2ccc([N+](=O)[O-])c(NCCOc3ccccc3)c2)CCN1 (stereo not given) | 1.45%
9 | Cc1ccc(N2C(=O)CSCC2=O)cc1 | -0.48%
10 | N#C/C(=C\c1ccc[nH]1)C(=O)NCC1CCCO1 (stereo not given) | 2.87%
11 | Cc1cccc(CSc2nnc(-c3ccccn3)n2N)c1 | 1.5%
12 | O=C(O)COc1ccc(NC(=O)c2cccs2)cc1 | -5.47%
13 | O=C(c1ccccc1F)N1CCCC(C(=O)N2CCN(c3ccccc3)CC2)C1 (stereo not given) | 4.78%
14 | CCC(=O)Nc1sc(C(=O)Nc2ccccc2OC)c(C)c1C(=O)OC | 7.34%
15 | COc1ccc(NC(=O)CCS(=O)(=O)c2ccc3c(c2)CCCN3C(C)=O)cc1 | 0.16%
16 | Cc1cc(/C=c2/sc3nc4ccccc4n3c2=O)c(C)n1-c1ccccn1 | 6.87%
17 | O=C(CSc1nc2ccccc2n1CCc1ccccc1)NC1CC1 | 0.08%
18 | COc1ccc(/C=C/C(=O)Nc2cc(C(F)(F)F)ccc2Cl)cc1OC | -4.68%
19 | CCSc1nc2ccccc2c(=O)n1C1CCOC(C)(C)C1 (stereo not given) | 7.35%
20 | O=C(NN1C(=O)/C(=C/C=C/c2ccco2)SC1=S)c1ccncc1 | 10.6%
21 | COc1ccc(NCC(=O)Nc2ccc(C#N)cc2)cc1Cl | 1.17%
22 | COc1ccc(/C=C2\CCc3c2nc2ccccc2c3C(=O)O)cc1OC | -1.01%
23 | O=C1N/C(=C/c2cccn2-c2ccc(F)cc2)C(=O)N1Cc1ccccc1 | -0.61%
24 | O=C1C2C(c3ccccc3)=NN(c3ccccc3)C2C(=O)N1c1ccccc1 (stereo not given) | 0.94%

Row | Compound | inhibition
25 | CCC1(C)Cc2c(C#N)c(N)n(-c3ccccc3)c(=O)c2CO1 (stereo not given) | 13.3% (active)
26 | CCn1c(NC(=O)c2ccc(COc3ccc(C)cc3[N+](=O)[O-])o2)nc2ccccc21 | 15.2% (active)
27 | CCc1ccc(OCC(=O)c2c(O)c3ccccc3oc2=O)cc1 | -0.96%
28 | O=C(Nc1ccc(Cl)cc1C(=O)O)c1ccc2c(c1)C(=O)N(Cc1ccco1)C2=O | 13.9% (active)
29 | O=C(c1ccc([N+](=O)[O-])cc1[N+](=O)[O-])N1CCCC1 | 2.34%
30 | Cc1csc(SC(C)C(=O)Nc2ccc(S(=O)(=O)N3CCCC3)cc2)n1 (stereo not given) | -1.61%
31 | O=C(O)C(Cc1ccccc1)N1C(=O)/C(=C/c2cccc3ccccc23)SC1=S (stereo not given) | 3.53%
32 | O=C1OC(c2cccs2)=N/C1=C\c1ccc(-c2cccc(Cl)c2)o1 | 7.15%
33 | O=C1/C(=C\c2ccc(Br)o2)Cc2ccccc21 | 8.39%
34 | Cc1[nH]oc(=O)c1N=Nc1ccccc1 | 8.43%
35 | O=[N+]([O-])c1c(N2CCN(CCO)CC2)nc2ccccn12 | 15.2% (active)
36 | CC(=O)c1ccc2c(c1)C1C(Cl)C(Sc3ccccc3[N+](=O)[O-])CC1C(c1ccccc1)N2 (stereo not given) | 8.36%
37 | CCOC(=O)CSc1nc2ccccc2c(=O)n1CC1CCCC1 | -1.38%
38 | CCC(OC(=O)CC1Sc2ccccc2NC1=O)C(=O)NCC1CCCO1 (stereo not given) | -4.76%
39 | CCOc1ccc(NC(=S)N2CCc3cc(OC)c(OC)cc3C2COc2ccc3c(C)cc(=O)oc3c2)cc1 (stereo not given) | 1.27%
40 | CN/N=C(\Cc1nc2ccccc2[nH]1)c1ccc([N+](=O)[O-])cc1 | 2.32%
41 | CCN(C(=O)c1nn(-c2ccc(OC)cc2)c(=O)c2c1c1ccccc1n2C)c1ccc(OC)cc1 | -3.7%
42 | COc1ccccc1CCNC1CCC(C)CC1 (stereo not given) | 1.25%
43 | CC1CCC/C(=N/Nc2nc3ccccc3s2)C1 (stereo not given) | 1.47%
44 | O=S(=O)(NCc1ccc(F)cc1)c1ccc2c(c1)OCCO2 | 4.82%
45 | Oc1ccc(/C=N/NC(=S)Nc2cccnc2)c(O)c1 | 3.56%
46 | Cc1ccc([N+](=O)[O-])cc1N(CC(=O)NCC1CCCO1)S(C)(=O)=O (stereo not given) | 1.08%
47 | Cc1ccc(C(=O)N/N=C\c2ccc(-c3ccc(Cl)c(Cl)c3)o2)cn1 | -1.63%
48 | CC(C)(C)c1ccc(S(=O)(=O)Nc2ccc(Cc3ccncc3)cc2)cc1 | 0.43%

Row | Compound | inhibition
49 | CNC(=S)Nc1ccc(Nc2ccccc2)cc1 | 1.36%
50 | COC(=O)CC1C(=O)NCCN1C(=O)CSc1nnnn1-c1ccc(OC)cc1 (stereo not given) | -2.52%
51 | Cc1ccc2c(c1)sc1nc(=O)n(-c3ccc(Cl)cc3)c(=O)n12 | 2.07%
52 | CC(C)Oc1ccc(C2CC(=O)NC3=C2C(=O)CCC3)cc1 (stereo not given) | -5.28%
53 | Oc1ccc(Cl)cc1/C=N/c1nccs1 | 5.12%
54 | CC(C)NC1=C(Cl)C(=O)c2ccccc2C1=O | 13.7% (active)
55 | COc1ccc(N(CC2CO2)S(=O)(=O)c2ccccc2)cc1 (stereo not given) | 3.63%
56 | CC(=O)c1ccc(NC(=S)NC(=O)c2c(Cl)c(C)nn2C)cc1 | 5.85%
57 | Cc1ccc(NC(=O)CS(=O)CC(=O)NC2CCN(Cc3ccccc3)CC2)c(C)c1 (stereo not given) | 5.17%
58 | CC(C)N1CCc2c(sc(NC(=O)c3cc(-c4cccs4)nc4ccccc34)c2C(N)=O)C1 | -3.1%
59 | CCOC(=O)c1cnc(SCC(=O)c2ccc3c(c2)OCCO3)nc1N | -5.31%
60 | COCCNC(=O)C1c2ccccc2C(=O)N(CCOC)C1c1ccc(F)cc1 (stereo not given) | 1.96%
61 | O=C(NC1CC1)C1=C[C@@H](c2ccc(C(F)(F)F)cc2)C[C@@H](OCCCCO)O1 | 0.57%
62 | O=C(O)CCCCC1SCC2NC(=O)NC21 (stereo not given) | -2%
63 | COc1ccc(Nc2ccc(N3C(=O)CCC3=O)cc2[N+](=O)[O-])cn1 | 2.73%
64 | Clc1ccc(CSc2nnc(Cn3cnc4ccccc43)o2)cc1 | 15% (active)
65 | Cc1ccc(NC(=S)N2CCCCC2CO)cc1C (stereo not given) | -3.71%
66 | Cc1c(Br)c(O)c(Br)c2sc(=O)oc12 | 14.6% (active)
67 | CSc1nccc(-c2c(-c3ccc(Cl)cc3)noc2C)n1 | 2.51%
68 | COc1ccc(-c2ccc(-c3noc(-c4ccccc4)n3)c(OC)n2)cc1 | 6.47%
69 | CCOC(=O)c1cnc(-n2nc(C)cc2C)nc1Oc1ccc(C(=O)OC)cc1 | -2.28%
70 | O=[N+]([O-])c1ccc(Oc2ccc(S(=O)(=O)N3CCCCC3)cc2)cc1 | -0.28%
71 | COc1cc(/C=N/n2c(-c3n[nH]c4c3CCC4)n[nH]c2=S)ccc1O | 1.56%
72 | Cc1ccccc1CSc1nnc(-c2cnccn2)n1C | 4.71%

Row | Compound | inhibition
73 | Cc1cc(C)c2c(=O)n(CC(=O)Nc3ccc(Cl)cc3)sc2n1 | 13% (active)
74 | O=S(=O)(Nn1c(O)c(C=C2N=c3ccccc3=N2)sc1=S)c1ccccc1 | 7.14%
75 | C#CC[N+]1(CC#Cc2ccccc2)CCOCC1 | -6.07%
76 | CCOC(=O)N1CCN(CC(=O)N2c3ccccc3CCc3ccccc32)CC1 | -2.37%
77 | O=C(O)c1cc2nccc(-c3ccco3)n2n1 | 3.14%
78 | COc1cccc(NC(=O)C(Sc2nnc(Nc3ccccc3C)s2)c2ccccc2)c1 (stereo not given) | -3.98%
79 | CC(C)C(NC(=O)C1CCC(C(C)(C)C)CC1)C(=O)NCc1cccnc1 (stereo not given) | 5%
80 | CCS(=O)(=O)N1Cc2ccccc2CC1C(=O)Nc1nc(C)cs1 (stereo not given) | -3.38%
81 | CC(C)(C)OC(=O)N/N=C\c1ccc[nH]1 | -8.2%
82 | COc1ccc(C(=O)Nc2cc(C(F)(F)F)ccc2Cl)cc1OC | 48.9% (active)
83 | O=C1CC(=O)c2c1cccc2[N+](=O)[O-] | 17% (active)
84 | O=C1NC(=S)S/C1=C\c1coc2ccccc2c1=O | 5.72%
85 | O=C(NCC1CCCO1)c1nc2c(nnn2Cc2ccc(F)cc2)c(=O)[nH]1 (stereo not given) | 13.4% (active)
86 | O=c1cc2c(=O)oc3cc(O)c(O)oc3c2c(O)c1O | 16.8% (active)
87 | CCN(CC)c1ccc(/C=c2\sc3nc4ccccc4n3c2=O)c(O)c1 | -2.52%
88 | COc1ccc(C2NC(=S)NC(C)=C2C(=O)Nc2ccccn2)cc1 (stereo not given) | 2.34%
89 | COc1ccc(C(=O)NC(=S)Nc2ccc(N3CCCC3)cc2)cc1 | -3.46%
90 | O=C(O)C1C2C=CC(C2)C1C(=O)N1CCOCC1 (stereo not given) | -2.63%
91 | O=C(O)c1cc(N=Nc2c(O)ccc3ccccc23)cc(C(=O)O)c1 | 25.6% (active)
92 | Cc1ccc(/C=N/NC(=O)C(C)Oc2ccccc2[N+](=O)[O-])s1 (stereo not given) | -0.21%
93 | Cc1nn(CC(=O)Nc2sc3c(c2C#N)CCC(C(C)(C)C)C3)c(C)c1[N+](=O)[O-] (stereo not given) | 14.3% (active)
94 | O=c1c(Br)c(N2CCOCC2)cnn1-c1ccccc1 | -4.84%
95 | O=C(NCc1ccc(C(=O)N2CCC3(CC2)OCCO3)cc1)c1ccc2c(c1)OCO2 | 18.9% (active)
